Laboratory results as given in PubChem BioAssay (NCI).
About 79,000 compounds went through this panel and 15% of them were active in at least one assay; those are over-represented in the sample as a whole. A number with no mark means an inactive call. Calls of active or inactive are those of the source. Cut-off read from the data, not from the text of the source: active = growth inhibition above about 70%; inactive = the rest.

How the values were obtained:
[1] = NCI Yeast Anticancer Drug Screen. Data for the rad50 strain (AID 155);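 note: 0% = growth of vehicle-only cultures of the same strain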; conditions: S. cerevisiae rad50 strain growth inhibition; at 50.0 µM; active compounds read high
Method in brief: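 Compounds were tested on a yeast strain with an engineered DNA damage repair alteration; the reported value is growth inhibition normalised to vehicle treatment.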

[2] = NCI Yeast Anticancer Drug Screen. Data for the mec2-1 strain (AID 157); conditions: S. cerevisiae mec2-1 strain, at 50.0 µM, active compounds read high
Method in brief: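 mec2-1 yeast strain, carrying an alteration in DNA damage repair or cell cycle control, was exposed to compounds; growth inhibition was measured relative to vehicle-treated controls.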

[3] = NCI Yeast Anticancer Drug Screen. Data for the sgs1 mgt1 strain (AID 161);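 note: 0% = growth of cultures given vehicle only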; conditions: S. cerevisiae sgs1 mgt1 strain, at 50.0 µM, active compounds read high
Method in brief: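 This yeast growth screen uses a strain with defined DNA-repair lesions; compound-treated growth is compared with vehicle-treated growth.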

[4] = NCI Yeast Anticancer Drug Screen. Data for the cln2 rad14 strain (AID 165);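 note: 0% = growth equal to vehicle treated cultures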; conditions: S. cerevisiae cln2 rad14 strain, at 50.0 µM, active compounds read high
Method in brief: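 Yeast carrying cln2 and rad14 alterations (cell cycle control and DNA damage repair) were exposed to compounds. Growth inhibition was measured against vehicle-treated controls.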

[5] = NCI Yeast Anticancer Drug Screen. Data for the bub3 strain (AID 167); conditions: S. cerevisiae bub3 mutant strain, at 50.0 µM, active compounds read high
Method in brief: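 Growth of a checkpoint-deficient yeast mutant is measured after compound exposure. Values represent inhibition relative to vehicle.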

[6] = NCI Yeast Anticancer Drug Screen. Data for the mlh1 rad18 strain (AID 175); conditions: S. cerevisiae mlh1 rad18 strain growth inhibition; at 50.0 µM; active compounds read high
Method in brief: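 Growth inhibition of the yeast strain was measured after compound exposure and expressed relative to vehicle-treated controls. The strain carries defined defects in DNA damage repair.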

| SMILES | growth inhibition [1] | growth inhibition [2] | growth inhibition [3] | growth inhibition [4] | growth inhibition [5] | growth inhibition [6] |
| --- | --- | --- | --- | --- | --- | --- |
| O=S(=O)(Nc1cc(Cl)c(NS(=O)(=O)c2ccccc2)c(S(=O)(=O)c2ccccc2)c1Cl)c1ccccc1 | 58.2% | 62.4% | 73.5% (active) | 71.8% (active) | 65.3% | 65% |
| COC(=O)C(C)c1cccc2ccc3ccccc3c12 (configuration not stated) | 16.3% | -11.7% | 16.2% | 9.55% | 15.2% | 23.4% |
| O=[N+]([O-])c1cc(F)c(F)cc1F | -26.9% | 4.15% | -21.1% | -32.2% | -14.6% | 26.9% |
| O=C(CSCC(=O)c1ccc([N+](=O)[O-])cc1)c1ccc([N+](=O)[O-])cc1 | -19.4% | -29.6% | 9.85% | -0.65% | -20.1% | -5% |
| COC(=O)c1c(C)cc(C)c(C(C)=O)c1O | -16.9% | -14.8% | 0% | -18.7% | 0.75% | -16.1% |
| COc1ccc(CCN=C(C)c2cc(Cl)cc(Cl)c2O)cc1OC | 31.1% | 16.2% | 7% | 19.3% | -0.4% | 13.9% |
| CCOc1ccc(NC(=O)C(Br)C(Br)C(=O)O)cc1 (configuration not stated) | 85.7% (active) | 98.5% (active) | 96.8% (active) | 95.4% (active) | 98.5% (active) | 94.6% (active) |
| OC(C#Cc1ccccc1)(C#Cc1ccccc1)/C=C/c1ccccc1 | 17.1% | -5% | -5.85% | -7.95% | -9.15% | 11.5% |
| COc1ccc2c(c1)CCCN2C(=N)c1ccc([N+](=O)[O-])cc1 | -24.5% | -4.1% | -9.95% | -52.9% | 22.6% | -11.5% |
| C=CCOc1ccc(S(=O)(=O)c2ccc(OCC=C)cc2)cc1 | 3.55% | -7.9% | -2.55% | -27.7% | 8.2% | -4.35% |
| CCOC(=O)c1cc(=O)c2cccc(C)c2[nH]1 | 2.3% | 10.7% | -0.95% | -9.3% | -2% | 20.6% |
| Nc1ccc(S(=O)(=O)NCCS(=O)(=O)O)cc1 | 3.45% | 4.25% | -36.8% | -29.3% | -16.2% | -3.75% |
| Cc1cc2c(C)nn(Cc3ccc(Cl)cc3Cl)c2c(C#N)c1C | 18.2% | -14.8% | 24.9% | 20.1% | 5.8% | 31.6% |
| CCOc1ccccc1Nc1nc(C)c(C(=O)CC(=O)C(=O)Nc2ccccc2)s1 | 45.9% | 5.4% | 28.2% | 9.45% | 29.9% | 12.9% |
| CC1CC(=O)c2cc3oc(=O)n(C)c3cc21 (configuration not stated) | -3.4% | -4.15% | -6.2% | -20.5% | 19.2% | -0.45% |
| COC(=O)C(=O)C(C(=O)C(N)=O)c1nc2ccc(C(=O)c3ccccc3)cc2[nH]c1=O (configuration not stated) | 0.35% | 5.45% | -17.2% | -9.25% | -19.1% | 9.85% |
| COc1ccc(N(C)C(=S)c2ccccc2)cc1 | -49.5% | -11.7% | -15.4% | -37.5% | 0.45% | -10.9% |
| COc1ccc2nc3cc(Cl)ccc3c(C=O)c2c1 | -0.15% | 7.65% | 5.75% | -35.8% | -4.3% | -2.25% |
| O=[N+]([O-])c1ccc(Cl)cc1N/N=C/c1cccs1 | -46.1% | -40.2% | -40.8% | -9.5% | -30.8% | -31.8% |

| SMILES | growth inhibition [1] | growth inhibition [2] | growth inhibition [3] | growth inhibition [4] | growth inhibition [5] | growth inhibition [6] |
| --- | --- | --- | --- | --- | --- | --- |
| COCCOC(=O)c1ccccc1C | 8.7% | 2.35% | 0.3% | -27.6% | 11.8% | 0.55% |
| CC(=O)Nc1c(C(=N)C#N)ncn1CCO | 2.3% | 10.2% | 8.35% | 11.2% | -3.65% | 5.5% |
| COc1cc(NCCCCCN2C(=O)c3ccccc3C2=O)c2ncccc2c1 | 13.9% | 13.2% | 17.4% | 11% | 10.7% | 0.1% |
| CC1=CC2CC(C)C1(C)CCc1ccoc12 (configuration not stated) | 2.8% | -11.7% | -2.8% | 6.75% | 9.85% | 4.7% |
| Cc1cc(=O)c(C#N)c(C)o1 | 6.65% | 10.2% | 19.4% | -2.7% | -1.95% | 10% |
| CC(=O)C1CCN(Cc2ccccc2)C1 (configuration not stated) | 3.75% | 6.9% | 7.15% | -1.05% | -12.7% | -21.6% |
| Cc1nc2n(c1C(N)=O)CCS2 | 5.15% | -5.65% | -5% | -55.8% | -10.7% | -10.7% |
| CN(C)Cc1ccc2ccccc2c1CC(O)(c1ccccc1)c1ccccc1 | 26.3% | -2.05% | 9.55% | 2.25% | 0.85% | 7.35% |
| O=C(/C=C(/CC(O)(c1ccccc1)c1ccccc1)Nc1ccccc1)c1ccccc1 | 10.3% | -2.7% | -6.4% | 2.35% | -1.2% | -2.1% |
| O=C1CC[C@@H](NC(=O)Cc2ccccc2)C(=O)N1 | -6.65% | -19.3% | -12.8% | -6.75% | 2.25% | -9.1% |
| CCCCNc1nnc(N)s1 | 4.65% | -24.2% | -10.3% | -34.5% | -2.2% | -27.9% |
| COC(=O)c1cccc(Cl)c1C(=O)c1ccc(C)cc1C | -25% | -8.3% | -9.1% | -52.9% | 31.1% | 11.4% |
| NC(=O)c1nnc2cc(F)c(F)cc2c1N | -15.8% | -20.8% | -9.65% | 3.8% | 9.5% | -16.6% |
| CC(C)CCN(CCCNc1c2c(nc3ccc(Cl)cc13)CCCC2)CCC(C)C | -1.65% | -9.4% | -7.55% | -34.4% | -1.25% | 4.95% |
| CC(=O)NCCc1ccc2c(c1)[nH]c1ccccc12 | -1.9% | -36% | -8.75% | 12.6% | -17.1% | -8.05% |
| CCOP(=O)(OCC)c1cc(NC(=O)c2cc(NC(=O)c3cc(NC(=O)Nc4cc(C(=O)Nc5cc(C(=O)Nc6cc(P(=O)(OCC)OCC)c7cccc(P(=O)(OCC)OCC)c7c6)n(C)c5)n(C)c4)cn3C)cn2C)cc2c(P(=O)(OCC)OCC)cccc12 | -5.45% | -1.55% | -16.1% | 19.9% | 2.5% | 10.7% |
| C/C(CC(=O)Nc1ccc(C)c(C)c1)=N\NC(N)=S | -13.8% | -6.1% | 1.45% | 18.2% | 0.05% | -2.4% |
| OC12c3ccccc3C1CCCCCC21OCCCO1 (configuration not stated) | -9.4% | -27.8% | -31.8% | -17.4% | -8.4% | -19.9% |
